# Assay outcomes: PubChem BioAssay, National Center for Advancing Translational Sciences (NCATS)
# D1 antagonist: blocks dopamine activation of the human D1 receptor. actives 3.2% (n = 360,000). AID 504652. activity change, negative = inhibition, % at 10 µM. HEK293 TREx D1 cells, calcium flux, dopamine EC80; stronger effect = lower value. P21728; in the data active means activity change below about -30%; further: on the % scale 0 is the no-effect control and ±100 the full control effect
#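 Cells carrying a force-coupled, tetracycline-inducible human D1 receptor report calcium flux. Each well gets a 10 s baseline, compound with 180 s monitoring, then an EC80 dopamine stimulus with a second 180 s kinetic read.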
# TRHR PAM: TRH receptor (human) allosteric enhancement | P34981 | actives 0.66% (n = 360,000) | TRHR cells, fluo-8 calcium fluorescence, EC20 TRH enhancement | enhancement, % at 2 µM; in the data active means enhancement above about 30%; further: 0% is about no effect
# Target sequence (P34981 whole entry, looked up): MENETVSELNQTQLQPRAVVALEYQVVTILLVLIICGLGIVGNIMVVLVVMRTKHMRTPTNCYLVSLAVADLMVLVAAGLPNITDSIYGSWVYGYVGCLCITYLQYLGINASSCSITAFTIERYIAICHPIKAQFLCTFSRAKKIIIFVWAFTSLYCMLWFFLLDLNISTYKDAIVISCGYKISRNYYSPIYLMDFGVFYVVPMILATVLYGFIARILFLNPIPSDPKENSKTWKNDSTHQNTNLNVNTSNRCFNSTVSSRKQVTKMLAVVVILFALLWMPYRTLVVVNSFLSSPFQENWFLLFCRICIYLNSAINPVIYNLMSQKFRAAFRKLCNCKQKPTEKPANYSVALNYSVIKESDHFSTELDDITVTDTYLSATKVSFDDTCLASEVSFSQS
#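 TRHR-expressing cells loaded with fluo-8 calcium dye were read kinetically (ex 480/em 530) during compound addition, then stimulated with an EC20 of TRH (10 nM final). Enhancement of the Gq-mediated intracellular calcium response was scored.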
# D1 potentiator: potentiators of human D1 dopamine receptor; AID 504651; HEK293 TREx D1 cells, calcium flux, dopamine EC20 potentiation; actives 0.036% (n = 360,000); P21728; potentiation, % at 10 µM; in the data active means potentiation above about 30%; further: 0% is about no effect
# TRHR ag: agonists of human TRH receptor; P34981; TRHR cells, calcium flux fluo-8, FDSS agonist mode; activation, % at 2 µM; actives 0.18% (n = 360,000); AID 493084; further: 0% is about no effect
#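 In this calcium-flux screen, cells bearing human TRHR are dye-loaded with fluo-8, baselined for 10 cycles, then exposed to library compounds; positive kinetic calcium responses during the agonist phase mark hits, with TRH as control.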
# D1 ag: human D1 receptor agonism. P21728. HEK293 T-REx D1 cells, calcium flux, agonist mode. activation, % at 2 µM. actives 1% (n = 360,000); further: 0% is about no effect
#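 Agonism was scored from calcium flux recorded over 180 s (1 read/s) after pintool compound addition, following a 10-cycle baseline. Cells were inducible force-coupled HEK293 TREx D1, plated overnight at 30 C and loaded with no-wash calcium dye.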
# An asterisk follows results filed as active; · = not tested or not shown. Compounds with a hit are over-represented: about 4.7% of the library has one in this group of screens. Unless noted, no stated cut-off is given here; in the data, active means activation above about 30%; inactive means the rest.
SMILES,D1 antagonist,TRHR PAM,D1 potentiator,TRHR ag,D1 ag
CCOC(=O)Cc1csc(NC(=O)Nc2cccc(Cl)c2)n1,-41.9*,-5.3,-14.3,0.3,15.0
C=CCNC(=O)c1ccc(C2SCC(=O)N2Cc2ccccc2)cc1 (stereo not drawn),-1.7,-2.0,-6.7,-0.4,0.7
CSc1nnc(C)c(/C=C/Nc2ccc(C)cc2)n1,-5.3,0.0,-2.4,28.9,45.5*
COc1ccc(CNc2nc(-c3ccc(OC)c(OC)c3)cc(C(F)(F)F)n2)cc1,2.0,-1.9,-1.2,0.7,2.7
CCOc1cc(C(=O)NCc2nc(-c3cccc(C)c3)no2)cc(OCC)c1OCC,-30.7*,-1.2,-0.1,2.2,6.5
Cc1cc(C(=O)COC(=O)c2ccc(F)cc2F)c(C)n1C1CC1,8.2,-0.8,0.0,-0.3,1.7
CCCOc1cccc(C2c3c(oc4ccc(F)cc4c3=O)C(=O)N2c2nc(C)c(C(C)=O)s2)c1 (stereo not drawn),3.8,-10.0,-3.0,0.1,0.5
CCN1CCN(c2ccc(S(=O)(=O)N3CCCCC3)cc2NC(=O)Cc2ccc(Cl)c(Cl)c2)CC1,-55.5*,-2.8,-1.1,4.6,100.6*
O=C(CSc1ccc(F)cc1)Nc1ccc(N2CCOCC2)c(Cl)c1,-22.3,-0.2,-6.0,0.0,13.5
COC(=O)c1ccc2c(=O)n(Cc3ccc(C(=O)NCCCN4CCC(C)CC4)cc3)c(=S)[nH]c2c1,-42.1*,2.8,-10.8,0.3,0.3
CCOC(=O)CSc1nc2ccc(N)cc2s1,2.2,2.7,-4.3,-0.9,-1.4
CCOC(=O)C1=C(CN2CCN(c3ccccc3OC)CC2)NC(=O)NC1c1ccccc1 (stereo not drawn),-32.3*,-0.6,-2.8,0.5,1.8
CCc1ccc(C(=O)COC(=O)C(Cc2ccccc2)NC(=O)C2CCC(C)CC2)cc1 (stereo not drawn),-31.4*,4.5,-6.2,1.6,5.6
Cc1ccc(S(=O)(=O)N2CCCCC2)cc1NC(=O)C1CC(=O)N(c2ccc3c(c2)OCCO3)C1 (stereo not drawn),-16.9,-0.3,-0.8,-0.5,3.2
CC(=O)Nc1ccc(C)c([N+](=O)[O-])c1,-3.7,-4.4,-0.2,0.3,2.4
Cc1[nH]c(C(=O)N/N=C/c2ccc(C(=O)O)cc2)c(C)c1C(=O)N/N=C/c1ccc(C(=O)O)cc1,-10.0,4.4,-3.0,-0.6,0.8
COc1ccc(CN2CC34C=CC(O3)C(C(=O)O)C4C2=O)cc1 (stereo not drawn),-57.6*,2.0,·,0.0,0.8
CCOC(=O)c1[nH]c2ccc(C)cc2c1NC(=O)CN1CCCCC1,-10.2,-4.0,0.4,-0.1,-0.6
COc1cccc(-c2ncc3ccccc3c2COC(=O)c2ccc(C(F)(F)F)cc2)c1,·,3.2,-3.5,0.3,4.0
CCOc1ccc(CCNC(=O)COC(=O)c2ccc(S(C)(=O)=O)cc2)cc1OCC,3.0,-2.3,-6.8,-0.1,0.8
CC1CCC2(CC1)NC(=O)N(CC(=O)NC(C)c1ccc(F)c(F)c1)C2=O (stereo not drawn),-35.2*,0.9,-3.8,0.1,1.2
COc1ccc(S(=O)(=O)N(C)c2ccc(C(=O)Nc3cccnc3)cc2)cc1,-33.0*,-3.2,-1.7,-0.3,3.2
Cc1occc1C(=O)N/N=C/c1cnn(C)c1C,-39.9*,-3.7,-12.7,0.2,0.9
CCCCN(c1ccccc1)c1ncnc2c1cnn2-c1ccc(Cl)cc1,12.0,11.9,0.7,0.5,0.7
CN(C)S(=O)(=O)c1cccc(COC(=O)c2cc([N+](=O)[O-])ccc2N2CCOCC2)c1,-38.5*,-6.9,-2.4,0.0,4.4
Nc1nonc1N/N=C/c1c(O)ccc2ccccc12,-21.6,4.2,-8.9,0.5,31.2*
O=C(COC(=O)c1ccc(S(=O)(=O)N2CCCCC2)cc1)Nc1ccccc1,11.1,8.0,·,1.3,33.7*
CCOc1ccc(S(=O)(=O)N2CCCCC2)c(C)c1C,7.2,-3.2,3.0,-0.4,4.2
Cc1ccc2oc(C(=O)NCc3ccc(S(N)(=O)=O)cc3)cc(=O)c2c1,0.1,-10.4,6.7,-1.1,0.4
COc1ccc(NC(=O)CCN2CCN(CCO)CC2)c(OC)c1,-1.0,10.2,-2.7,-2.0,-0.2
